Measured values: PubChem BioAssay
A number with no mark means an inactive call. Active and inactive are the calls of the source.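 The calls were made as follows, unless noted: active = inhibition above 50%; inactive = the rest.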

Assay: antimalarial activity against Dd2 strain (AID 2302;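 active = growth inhibition above 50% at the single 2 µM test dose, taken to imply half-maximal potency below 2 µM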;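 also: 0% = DMSO untreated growth and 100% = chloroquine plus artemisinin killed control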)
Settings: P. falciparum Dd2 in RBCs, LDH growth readout, 72 h; at 2 µM; hits give high values

| Structure (SMILES) | growth inhibition |
| --- | --- |
| CCc1nc2c(cnn2CC)c(NC2CCOCC2)c1CNC(=O)c1ccoc1C | 87% (active) |
| CCOC(=O)c1cc(C(=O)NCCCCN2CCC(c3ccc(CC)cc3OCC)CC2)ccc1-c1ccc(C(F)(F)F)cc1 | 71% (active) |
| Cn1cnc2c(SCc3ccc(OCc4ccccc4)cc3)ncnc21 | 87% (active) |
| COc1ccc(/C=C/C(=O)Nc2ccc(-c3ccncc3)cc2)cc1CCCN(C)C | 86% (active) |
| C/C=C/COc1ccc2ccccc2c1CNCCCCCCCCNCc1c(OC/C=C/C)ccc2ccccc12 | 86% (active) |
| N=c1c(C(=O)NCc2ccccc2)cc2c(=O)n3ccccc3nc2n1CCc1ccccc1 | 25% |
| CCOc1ccc2nc(C)cc(NN=Cc3cccc(F)c3)c2c1 | 23% |
| Nc1nc2ncn(COC(COCc3ccccc3)COCc3ccccc3)c2c(=O)[nH]1 (tested in a mixture with another compound) | 57% (active) |
| N#Cc1cccc(NC(=O)c2cccc(S(=O)(=O)NC3CCN(CC4CCCCC4)C3)c2)c1 (stereo not given) | 27% |
| O=C(COc1ccccc1)N(Cc1ccc(-c2ccc(CNC3Cc4ccccc4C3)cc2)cc1)C1CCNCC1 | 8% |
| Cc1ccccc1CNc1noc(-c2sccc2Br)n1 | 88% (active) |
| CCOC(=O)[C@H](Cc1cc([N+](=O)[O-])c(Oc2ccc(OC)c(Cc3ccc(OC)c(C(C)C)c3)c2)c([N+](=O)[O-])c1)NC(=O)C(F)(F)F | -3% |
| CCC1N=C(N)N=C(N)N1OCc1ccc(Cl)c(Cl)c1 (stereo not given) | 90% (active) |
| CC(C)(C)c1ccccc1OCCCON1C(N)=NC(N)=NC1(C)C | 98% (active) |
| COc1ccccc1-c1cccc2c(NC(=O)Nc3ccc4nccc(N5CCN(C)CC5)c4c3)ccnc12 | 34% |
| CC(C)(C)c1ccc2nccc(Nc3cccc(O)c3)c2c1 | 100% (active) |
| CCc1cn2c3c(cc(C(=O)N[C@@H](Cc4cccc(Cl)c4)[C@H](O)CNC4CCOCC4)cc13)N(C)S(=O)(=O)CC2 | 98% (active) |
| CC[C@H](C)CNC(=O)c1ccnc(-c2ccc(CN3CCC(N4CCCC4)CC3)cc2)c1 | 84% (active) |
| Cc1cccc(Nc2nc(C)cc(N3CCCN(CC4CCCCC4)CC3)n2)c1 | 21% |
| CCCCN1CCN(c2cc(NS(=O)(=O)c3cccc(C(=O)Nc4ccc(C(F)(F)F)cc4)c3)ccc2OC)CC1 | 7% |

| Structure (SMILES) | growth inhibition |
| --- | --- |
| CCC1(CC)N=C(N)N=C(N)N1OCc1ccc(Cl)c(Cl)c1 | 49% |
| CNC(=O)C(C)N(c1ccc(Cl)cc1)c1nc(C(C)(C)C)cs1 (stereo not given) | 98% (active) |
| CCC[C@@H]([C@@H](CC(C)C)C(=O)N[C@@H](CCCCNC(=O)c1ccccn1)C(=O)Nc1nccs1)N(O)C=O | 100% (active) |
| CCN=C1NC2=C(CC(C(C)(C)C)CC2)C2(CCC(C(C)(C)C)CC2)S1 (stereo not given) | 99% (active) |
| C[C@@H]1CN(c2ncc(-c3ccc(CNC4Cc5ccccc5C4)cc3)cn2)C[C@H](C)N1 | 78% (active) |
| O=C(NCc1ccc(Cl)c(Cl)c1)c1cccc(C2CCCN(Cc3ccc4nc[nH]c4c3)C2)c1 (stereo not given) | 30% |
| Cc1ccc2c(Cl)c(C(=O)N3CC(C)OC(C)C3)sc2c1 (stereo not given) | 98% (active) |
| COc1cccc(Nc2nc(N)c3ccccc3n2)c1 | 47% |
| Cc1c(CCNC(=O)CCCN2CC(C)CC(C)C2)c2ccccc2n1C (stereo not given) | 100% (active) |
| COc1ccc2nccc([C@@H](O)CN3CCC(NC(=O)c4nc(Cl)c(Cl)c(N)c4Cl)CC3)c2c1 | 17% |
| O=C(c1cc(C(=O)NC2CCCCC2)c(=O)n(C2CCCCC2)c1)c1cc(F)ccc1O | 98% (active) |
| O=C(Nc1cccc(CN2CCN(Cc3cccc(O)c3)CC2)c1)c1cc2ccccc2s1 | 54% (active) |
| CC(C)C[C@H](NC(=O)c1cc2ccccc2s1)C(=O)N[C@H]1CCN(Cc2ccc(OCCCN(C)C)c(Cl)c2)C1 | 89% (active) |
| O=C(CCOc1ccccc1)NCC1CCCO1 (stereo not given) | -11% |
| COc1ccccc1Nc1nc(C)cc(NCc2ccc(-n3ccnc3)cc2)n1 | 10% |
| O=C(N[C@@H](CC1CCCCC1)C(=O)NCCN1CCCCC1)c1ccc(O)c(-c2ccc(Cl)c(Cl)c2)c1 | 99% (active) |
| O=C(Nc1ccc(Cl)cc1)c1ccc(CN2CCCN(CC3CCCCC3)CC2)cc1 | 42% |
| CCCc1cc(OC)c(CC2c3cccc(O)c3CCN2C)cc1OC (stereo not given) | 99% (active) |
| CCC1CCCCN1S(=O)(=O)c1ccc(OC)c(N2CCN(C(=O)C(Cl)(Cl)Cl)CC2)c1 (stereo not given) | 29% |
| Cc1cnc(Nc2cccc(CCN3CCOCC3)c2)nc1NC(C)C | 76% (active) |

Assay: HepG2 cytotoxicity, primary screen, cytotoxicity control for P. falciparum antimalarial project, cell-based, ATP luminescence (AID 2303);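 also: 0% = DMSO wells and 100% = digitonin-killed cells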
Settings: HepG2 viability, 24-48 h, at 10 µM, hits give high values

| Structure (SMILES) | inhibition |
| --- | --- |
| CCc1nc2c(cnn2CC)c(NC2CCOCC2)c1CNC(=O)c1ccoc1C | 6% |
| CCOC(=O)c1cc(C(=O)NCCCCN2CCC(c3ccc(CC)cc3OCC)CC2)ccc1-c1ccc(C(F)(F)F)cc1 | 74% (active) |
| Cn1cnc2c(SCc3ccc(OCc4ccccc4)cc3)ncnc21 | 1% |
| COc1ccc(/C=C/C(=O)Nc2ccc(-c3ccncc3)cc2)cc1CCCN(C)C | 3% |
| C/C=C/COc1ccc2ccccc2c1CNCCCCCCCCNCc1c(OC/C=C/C)ccc2ccccc12 | 100% (active) |
| N=c1c(C(=O)NCc2ccccc2)cc2c(=O)n3ccccc3nc2n1CCc1ccccc1 | 5% |
| CCOc1ccc2nc(C)cc(NN=Cc3cccc(F)c3)c2c1 | -3% |
| Nc1nc2ncn(COC(COCc3ccccc3)COCc3ccccc3)c2c(=O)[nH]1 (tested in a mixture with another compound) | 18% |
| N#Cc1cccc(NC(=O)c2cccc(S(=O)(=O)NC3CCN(CC4CCCCC4)C3)c2)c1 (stereo not given) | 29% |
| O=C(COc1ccccc1)N(Cc1ccc(-c2ccc(CNC3Cc4ccccc4C3)cc2)cc1)C1CCNCC1 | 26% |
| Cc1ccccc1CNc1noc(-c2sccc2Br)n1 | -2% |
| CCOC(=O)[C@H](Cc1cc([N+](=O)[O-])c(Oc2ccc(OC)c(Cc3ccc(OC)c(C(C)C)c3)c2)c([N+](=O)[O-])c1)NC(=O)C(F)(F)F | 5% |
| CCC1N=C(N)N=C(N)N1OCc1ccc(Cl)c(Cl)c1 (stereo not given) | 54% (active) |
| CC(C)(C)c1ccccc1OCCCON1C(N)=NC(N)=NC1(C)C | 63% (active) |
| COc1ccccc1-c1cccc2c(NC(=O)Nc3ccc4nccc(N5CCN(C)CC5)c4c3)ccnc12 | 3% |
| CC(C)(C)c1ccc2nccc(Nc3cccc(O)c3)c2c1 | 8% |
| CCc1cn2c3c(cc(C(=O)N[C@@H](Cc4cccc(Cl)c4)[C@H](O)CNC4CCOCC4)cc13)N(C)S(=O)(=O)CC2 | 2% |
| CC[C@H](C)CNC(=O)c1ccnc(-c2ccc(CN3CCC(N4CCCC4)CC3)cc2)c1 | 13% |
| Cc1cccc(Nc2nc(C)cc(N3CCCN(CC4CCCCC4)CC3)n2)c1 | 20% |
| CCCCN1CCN(c2cc(NS(=O)(=O)c3cccc(C(=O)Nc4ccc(C(F)(F)F)cc4)c3)ccc2OC)CC1 | 6% |

| Structure (SMILES) | inhibition |
| --- | --- |
| CCC1(CC)N=C(N)N=C(N)N1OCc1ccc(Cl)c(Cl)c1 | 49% |
| CNC(=O)C(C)N(c1ccc(Cl)cc1)c1nc(C(C)(C)C)cs1 (stereo not given) | 0% |
| CCC[C@@H]([C@@H](CC(C)C)C(=O)N[C@@H](CCCCNC(=O)c1ccccn1)C(=O)Nc1nccs1)N(O)C=O | -23% |
| CCN=C1NC2=C(CC(C(C)(C)C)CC2)C2(CCC(C(C)(C)C)CC2)S1 (stereo not given) | 40% |
| C[C@@H]1CN(c2ncc(-c3ccc(CNC4Cc5ccccc5C4)cc3)cn2)C[C@H](C)N1 | 27% |
| O=C(NCc1ccc(Cl)c(Cl)c1)c1cccc(C2CCCN(Cc3ccc4nc[nH]c4c3)C2)c1 (stereo not given) | 3% |
| Cc1ccc2c(Cl)c(C(=O)N3CC(C)OC(C)C3)sc2c1 (stereo not given) | 4% |
| COc1cccc(Nc2nc(N)c3ccccc3n2)c1 | 18% |
| Cc1c(CCNC(=O)CCCN2CC(C)CC(C)C2)c2ccccc2n1C (stereo not given) | 8% |
| COc1ccc2nccc([C@@H](O)CN3CCC(NC(=O)c4nc(Cl)c(Cl)c(N)c4Cl)CC3)c2c1 | 16% |
| O=C(c1cc(C(=O)NC2CCCCC2)c(=O)n(C2CCCCC2)c1)c1cc(F)ccc1O | 22% |
| O=C(Nc1cccc(CN2CCN(Cc3cccc(O)c3)CC2)c1)c1cc2ccccc2s1 | 13% |
| CC(C)C[C@H](NC(=O)c1cc2ccccc2s1)C(=O)N[C@H]1CCN(Cc2ccc(OCCCN(C)C)c(Cl)c2)C1 | 83% (active) |
| O=C(CCOc1ccccc1)NCC1CCCO1 (stereo not given) | -10% |
| COc1ccccc1Nc1nc(C)cc(NCc2ccc(-n3ccnc3)cc2)n1 | 5% |
| O=C(N[C@@H](CC1CCCCC1)C(=O)NCCN1CCCCC1)c1ccc(O)c(-c2ccc(Cl)c(Cl)c2)c1 | 14% |
| O=C(Nc1ccc(Cl)cc1)c1ccc(CN2CCCN(CC3CCCCC3)CC2)cc1 | 48% |
| CCCc1cc(OC)c(CC2c3cccc(O)c3CCN2C)cc1OC (stereo not given) | 3% |
| CCC1CCCCN1S(=O)(=O)c1ccc(OC)c(N2CCN(C(=O)C(Cl)(Cl)Cl)CC2)c1 (stereo not given) | 9% |
| Cc1cnc(Nc2cccc(CCN3CCOCC3)c2)nc1NC(C)C | 53% (active) |
